Measurements taken from PubChem BioAssay (EPA / NIEHS).
Activity calls are given as the source filed them. Rule for the calls: active = hit-call score of the fitted dose curve at least 0.9, where 1 is the maximum; inactive = score below 0.9.

assay: ATG_TGFb_CIS: Attagene CIS-FACTORIAL HepG2 Assay for human Transforming Growth Factor (TGF) (AID 2282967); conditions: HepG2 Attagene CIS TGFb reporter, mRNA transcription; actives raise or lower the signal
Experimental: ATG_CIS is a cell-based, multiplexed-readout assay that uses HepG2, a human liver cell line, with measurements taken at 24 hours after chemical dosing in a 24-well plate.ATG_TGFb_CIS is one of 52 assay component(s) measured or calculated from the ATG_CIS assay. It is designed to make measurements of mRNA induction, a form of inducible reporter, as detected with fluorescence intensity signals by Reverse transcription polymerase chain reaction (RT-PCR) and Capillary electrophoresis technology.Data from the assay component ATG_TGFb_CIS was analyzed into 1 assay endpoint. This assay endpoint, ATG_TGFb_CIS, was analyzed with bidirectional fitting relative to DMSO as the negative control and baseline of activity. Using a type of inducible reporter, measures of mRNA for gain or loss-of-signal activity can be used to understand the reporter gene at the transcription factor-level as they relate to the gene TGFB1. Furthermore, this assay endpoint can be referred to as a primary readout, because this assay has produced multiple assay endpoints where this one serves a reporter gene function. To generalize the intended target to other relatable targets, this assay endpoint is annotated to the growth factor intended target family, where the subfamily is transforming growth factor beta.
Human liver HepG2 cells are transiently transfected with multiple reporter transcription units (MRTUs) in 6-well plates using FuGene 6 reagent (Roche; 3 ml FuGene/1 mg DNA). The MRTU constructs are regulated by a cis-regulating element (promoter). […] A major difference between the CIS and TRANS system is that in CIS activities of endogenous TFs are measured, whereas the TRANS assay evaluates changes in activities of exogenous, chimeric NR-Gal4 proteins. […] At the end of 24 hour incubation, total RNA was isolated using TriZol reagent (Invitrogen). The isolated RNA is then reverse-transcribed using oligo(dT) primer and Mo-MLV reverse transcriptase (Invitrogen) with DNAse I (Ambion) treatment for 30 min. The one-tenth of the produced cDNA was amplified by PCR using Taq DNA polymerase (Invitrogen) and two reporter sequence-specific primers. The PCR products were fluorescently labeled by primer extension with 6-arboxyfluorescein (6-FAM) 5'-labeled reporter sequence-specific primer (2 min at 95 C, 20 s at 68 C and 10 min at 72 C) and these products were digested with 5U of HpaI (New England Biolabs) for 2h at 37 C. The fragments were purified using Qiaquick PCR columns (Qiagen), analyzed on an ABI 3130xL genetic analyzer (Applied Biosystems) with peak positions identified by using a set of X-rhodamine (ROX)-labeled MapMarker1000 molecular weight standards (BioVentures). The raw capillary electrophoresis data was processed using Attagraph software (Attagene).

| Structure (SMILES) | outcome |
| --- | --- |
| O=c1cc(-c2ccc(O)cc2)oc2cc(O)cc(O)c12 | inactive |
| CC1(C)[C@H](C=C(Cl)Cl)[C@H]1C(=O)OCc1cccc(Oc2ccccc2)c1 | inactive |
| Nc1ccc(N)c([N+](=O)[O-])c1 | inactive |
| CC(C)C(=O)c1ccccc1 | inactive |
| CCC(=O)OCC=Cc1ccccc1 | inactive |
| Nc1ccn([C@H]2CC[C@@H](CO)O2)c(=O)n1 | inactive |
| CCCCCCOC(C)=O | inactive |
| CCCCCCCCCCCCOC(C)=O | inactive |
| CC1=CCC(=C(C)C)CC1 | inactive |
| O=C(O)c1cc2ccccc2cc1O | inactive |
| C1COCO1 | inactive |
| [Na+] | inactive |
| CC12CCC(C1)C(C)(C)C2O (stereo not given) | inactive |
| C1CCCNCC1 | inactive |
| CC(=O)CCC=C(C)CCC=C(C)C | inactive |
| CCCC1CCC(=O)CC1 | inactive |
| CC(=O)OCC=C(C)CCC=C(C)CCC=C(C)C | inactive |
| CCCCCCCCCC(=O)OCC | inactive |
| Cc1cc(N)n(-c2ccccc2)n1 | inactive |
| ClCCOCCOCCCl | inactive |

| Structure (SMILES) | outcome |
| --- | --- |
| Cc1cccc(C)c1 | inactive |
| Nc1ccc(O)c(N)c1 | inactive |
| CC1=CC(O)CC(C)(C)C1 (stereo not given) | inactive |
| CC/C=C\CCOC(C)OCC (stereo not given) | inactive |
| CC(O)CN (stereo not given) | inactive |
| Cc1cccc(O)c1 | inactive |
| CC(C)N1C(=O)c2ccccc2C1=O | inactive |
| NS(=O)(=O)c1cc(C(=O)O)c(NCc2ccco2)cc1Cl | inactive |
| CCCCCCCCCCOC(=O)c1ccccc1C(=O)OCCCCCCCC | inactive |
| CC(C)(C)c1cccc(O)c1 | inactive |
| CC(C)(O)C(=O)c1ccc(OCCO)cc1 | inactive |
| CC(C)Cc1ccccc1 | inactive |
| CC(C)COC(=O)c1ccccc1 | inactive |
| C=CCOCC(O)CO (stereo not given) | inactive |
| O=C1CCC(=O)N1 | inactive |
| CC(=O)N(C)C | inactive |
| Cc1ccccc1S | inactive |
| COc1ccccc1O | inactive |
| CC1COC(=O)O1 (stereo not given) | inactive |
| CC1(C)CC(=O)CC(C)(C)N1 | inactive |
